Assay outcomes from PubChem.
RE007 growth inh: less growth of the S. pombe RE007 Vpr strain; S. pombe RE007 Vpr strain, BacTiter-Glo ATP luminescence, 24 h; Potency, µM (series often up to 92.2 µM), inactives show top-dose activity change, negative = less growth, usual class: inhibitors; actives 0.21% (n = 360,000); active = well fitted falling curve with a large enough effect; inconclusive = small, poorly fitted or top-dose-only effect; inactive = no such curve, though single readings can be large or run the other way; also: % is scaled to controls: 0 for no effect and ±100 for the full control effect; nearly all actives have a fitted effect of over 50% in size
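Fission yeast strain RE007, carrying one chromosomally integrated HIV-1 vpr copy, was seeded at OD 0.01 in PMG+AL medium with 23 nL pinned compound. After 24 h at 30 °C and 99% humidity, viability was read by BacTiter-Glo luminescence.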
SARS PLP yeast: SARS-CoV PLP inhibition in yeast; S. cerevisiae expressing SARS-CoV PLpro, growth rescue; actives 0.19% (n = 330,000); Potency, µM (doses to about 32.9 µM), inactives show at the top dose activity, positive = growth rescue, hits mostly activators; also: 0% is about no effect; nearly all actives have a fitted effect of over 55% in size
NS1 inh: inhibitors of influenza NS1 protein function; Potency, µM (titrated, usually from 46.1 µM), for the others: at the top dose activity, positive = more growth; actives 0.4% (n = 270,000); AID 2326; also: actives are rising curves; nearly all actives have a fitted effect of over 50% in size
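In this qHTS, NS1 from influenza A is expressed in budding yeast, where it slows growth. Cells are switched from glucose to 2% galactose medium (pH 6.0, -URA), treated with compound, and growth recovery is read at OD600.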
Pf growth 96h: inhibits malaria parasite growth, 96 h; P. falciparum luciferase reporter growth, 96 h; Potency, µM (highest dose often 28.7 µM), without a hit: at the highest dose activity change, negative = inhibition, hits mostly inhibitors; actives 6.9% (n = 320,000); active = well fitted inhibition curve with a large enough effect; inconclusive = small, poorly fitted or top-dose-only effect, or another doubt; inactive = no such curve, though single readings can be large or run the other way; also: % is scaled to controls: 0 for no effect and ±100 for the full control effect
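Delayed-death screen, second-generation endpoint: infected erythrocytes, 2% hematocrit, 0.05% parasitemia final; 96 hours at 37 C, 5% CO2; luciferase detection reagent; luminescence decrease equals reduced growth.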
Pf growth 48h: inhibits P. falciparum growth in the first generation, 48 h; actives 5.9% (n = 310,000); P. falciparum luciferase growth in erythrocytes, 48 h; Potency, µM (highest dose often 28.7 µM), inactives show at the highest dose activity change, negative = inhibition, hits mostly inhibitors; active = well fitted inhibition curve with a large enough effect; inconclusive = small, poorly fitted or top-dose-only effect, or another doubt; inactive = no such curve, though single readings can be large or run the other way; also: % is scaled to controls: 0 for no effect and ±100 for the full control effect
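Erythrocytes infected with P. falciparum carrying an integrated firefly luciferase reporter (2% hematocrit, 0.1% parasitemia final) were exposed to compounds in RPMI 1640 with 0.5% Albumax at 37 C, 5% CO2. Growth inhibition was scored as reduced luminescence.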
* = called active by the depositor; u = inconclusive; x = no result given; [ ] = dose if it differs, or a comment. Most compounds without a hit are left out; they make up all but 9.5% or so of the library. Unless noted, calls follow the shape of the full dose curve. Potency is read from the fitted curve at half-maximal effect.

SMILES | RE007 growth inh | SARS PLP yeast | NS1 inh | Pf growth 96h | Pf growth 48h
C=CCN1CCN(C(=O)c2cc3c(s2)CCC(CC)C3)CC1 (stereo unspecified) | -3.4% | 2.6% | -0.8% | 3.4% | 21.1%
FC(F)(F)c1ccc(C2[C@H]3CN(Cc4ccc(-c5ccccc5)cc4)[C@H](c4ccccc4)C34CC2(c2cccnc2)C4)cc1 (stereo partly specified) | -16.8% | 0.3% | 23.0% | 0.415µM* | 3.29µM*
COc1cccc(NC(=O)CN(C)C(=O)c2oc3c(ccc4ccccc43)c2C)c1 | 4.2% | -4.3% | x | 0.233µM* | 0.262µM*
CCOc1ccc2oc(C(=O)N(Cc3nnc(-c4ccccc4Cl)o3)C3CC3)c(C)c2c1 | -19.9% | 4.4% | x | 8.28µM* | 11.7µM*
CC(C)(C)c1cc(C2=CSC3=NCCN23)cc(C(C)(C)C)c1O | -17.1% | -2.5% | 15.2% | 4.65µM* | u
O=C(/C=C/c1ccccc1)Nc1ccc(Cl)cn1 | -21.9% | 0.5% | 0.0% | -20.5% | 104.2%
CNc1nc(NC#N)nc(SC)n1 | 7.8% | 1.3% | -1.9% | 27.3% | 7.2%
O=C(NCc1ccco1)c1cc(-c2ccncc2)nc2ccccc12 | 4.0% | -0.2% | u | u | 2.08µM*
CC(C)C1C(=O)N(Cc2cn(CCC3OCCCO3)nn2)CCS(=O)(=O)N1Cc1ccc(-c2ccc(Cl)nc2)cc1 (stereo unspecified) | -12.0% | x | x | x | x
COC(=O)c1cncn1C(C)c1ccccc1 (stereo unspecified) | -13.3% | 1.7% | -13.2% | 2.08µM* | u
CCOP(=O)(OCC)c1nc(-c2ccc(C)cc2)oc1N1CCOCC1 | -11.1% | x | x | x | x
CN(C)CCC=C1c2ccccc2C=Cc2ccccc21 | -10.8% | x | -9.3% | u | 11.7µM*
O=C(CSc1cn[nH]n1)Nc1ccccc1C(=O)O | 27.2% | -5.7% | -37.2% | 21.6% | 7.0%
CCOC(=O)c1ccccc1-n1c(C)cc(C2N=C(N)Nc3nc4ccccc4n32)c1C (stereo unspecified) | 7.7% | -0.7% | 5.5% | 1.65µM* | x
CCCN1CCN(CCCNC(=O)CCN2C(=O)COc3ccccc32)CC1 | -15.5% | u | 0.7% | -1.7% | -7.4%
CCc1cc2c(=O)c(-c3ccc4c(c3)OCO4)coc2c(CN(C)C)c1O | 1.3% | 2.1% | -1.3% | 13.1µM* | 9.28µM*
O=S1(=O)N[C@H](Cc2ccccc2)COc2cc(N3CC[C@H](O)C3)ccc21 | 15.5% | x | x | x | x
C/C(=N\NC(=O)c1ccc(OC2CCCC2)cc1)c1ccc(O)cc1 | -5.7% | u | 25.8% | 13.1µM* | u
O=C(NNS(=O)(=O)c1ccc(Br)cc1)c1ccccc1-n1cccc1 | 13.2% | -1.2% | 4.9% | 4.2% | 84.6%
c1ccc(-c2nnc(CN3CCN(C(c4ccccc4)c4ccccc4)CC3)o2)cc1 | 14.6% | -6.8% | 1.4% | 9.28µM* | -40.9%
CC(C)CNc1c2c(nc3ccccc13)CCC2 | -4.5% | 15.2% | -6.6% | u | 10.4µM*
CCc1ccc(Nc2nnc(SCC(=O)Nc3ccc(C(=O)O)cc3)s2)cc1 | -3.9% | -1.9% | 8.7% | 195.9% | 4.65µM*
CC(C(=O)NC1CCCC1)N(C(=O)c1ccc(-c2ccccc2)[nH]1)c1ccccc1F (stereo unspecified) | -9.5% | -16.4% | u | u | 13.1µM*
CCOC(=O)CCNC(=O)N1CCC(CCC(=O)NCc2ccc(F)cc2)CC1 | 6.3% | 0.9% | 12.0% | u | u
Cn1c(COc2ccccc2)nnc1SCC(=O)c1cccc([N+](=O)[O-])c1 | 6.5% | -0.3% | 11.2% | u | u
SMILES | RE007 growth inh | SARS PLP yeast | NS1 inh | Pf growth 96h | Pf growth 48h
O=C(C(=O)N1CC=C(c2ccccc2)CC1)c1c[nH]c2ccccc12 | 18.5% | -57.0% | -14.7% | 44.6% | 10.2%
COC(=O)c1[nH]c2ccccc2c1CN1CCOCC1 | 3.8% | 4.9% | 0.7% | 18.4% | -9.5%
N#Cc1c(N)nc(Sc2ccc(Cl)cc2)c(C#N)c1-c1ccccc1Cl | 5.4% | 0.8% | 5.5% | 7.38µM* | u
CC(C)(C)n1nnnc1CN1CCN(C(c2ccccc2)c2ccccc2)CC1 | -10.3% | 9.2% | -29.9% | -13.3% | 5.22µM*
CSCCC(NS(=O)(=O)c1ccccc1F)C(=O)Nc1ccncc1 (stereo unspecified) | 3.0% | -4.1% | x | u | u
CC(=O)N1CCOc2ccc(S(=O)(=O)N3CCC(C(=O)NCc4ccc(Cl)cc4)CC3)cc21 | 1.5% | x | x | x | x
O=C(NCC1(N2CCCCC2)CCCCC1)c1cccc(NS(=O)(=O)c2ccccc2)c1 | 3.9% | -3.8% | x | u | u
Oc1ccc(C2=CSC3=NCCN23)cc1O | 0.5% | -0.3% | 3.3% | 36.6% | 9.28µM*
CC1(C)N=C(N)N=C(N)N1c1cccc(C(=O)Nc2ccc(S(=O)(=O)F)cc2)c1 | x | x | 0.0% | x | x
O=C1C(c2ccccc2)C(c2ccccc2)NC(c2ccccc2)C1c1ccccc1 (stereo unspecified) | -10.8% | 0.9% | -0.3% | 0.0% | 1.85µM*
C1=C(c2ccccc2)N2CCN=C2S1 | 17.8% | -2.4% | 2.2% | x | 6.6%
CC1(C)[C@@H](CC(=O)O)CCC[C@@H]1CC(=O)O | x | x | -2.0% | x | x
O=C(Nc1ccc(F)c(Cl)c1)C1Cc2c(-c3ccc4c(c3)OCO4)ccnc2O1 (stereo unspecified) | -20.7% | x | x | x | x
O=C(Nc1ccc(C2=NCCN2)cc1)c1ccc(Cl)c(C(=O)Nc2ccc(C3=NCCN3)cc2)c1 | x | 2.3% | -8.7% | 0.208µM* | 2.33µM*
O=C(c1cc([N+](=O)[O-])cc([N+](=O)[O-])c1)N(Cc1nnc(-c2ccccc2Cl)o1)C1CC1 | -1.5% | -1.7% | x | 11.7µM* | u
CCN(C(=O)CSc1nnc(Nc2cccc(C)c2C)s1)C1CCS(=O)(=O)C1 (stereo unspecified) | -5.0% | u | 1.7% | -102.4% | 8.28µM*
